Several values for one entry are separate records, joined by “and”; a condition that tells them apart may be missing. Equal entries are not always repeated. Records with an inconclusive call do not appear. Activity calls are given as the source filed them. Rule for the calls: active = hit-call score of the fitted dose curve at least 0.9, where 1 is the maximum; inconclusive = response in the unintended direction; inactive = score below 0.9.
Tests used:
[1] = target: Cellular tumor antigen p53 (Homo sapiens) (UniProt P04637); assay: TOX21_p53_BLA_p3_ratio: Tox21 HCT-116 p53 Agonism Beta-lactamase Assay, Ratio, Phase 3 (AID 2283596)
Method in brief: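 HCT116 p53-bla cells (4000/well) given compound in DMSO (217-fold dilution) after 5 h, incubated 16 h at 37C. CCF4-AM substrate 2 h at room temperature; 460/530 nm emission ratio, gain fitted against DMSO.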

[2] = TOX21_p53_BLA_p4_viability: Viability Assessment in the Tox21 HCT-116 p53 Agonism Beta-lactamase Assay, Phase 4 (AID 2283597);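 note: hits lower the luminescence signal meaning cytotoxicity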
Method in brief: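 Following a 16 h exposure at 37C, the treated HCT116 wells were first read for the FRET ratio. They were then lysed with CellTiter-Glo, and ATP luminescence was recorded after 30 min at room temperature.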

[3] = target: Cellular tumor antigen p53 (Homo sapiens) (UniProt P04637); assay: TOX21_p53_BLA_p5_ratio: Tox21 HCT-116 p53 Agonism Beta-lactamase Assay, Ratio, Phase 5 (AID 2283599)
Method in brief: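 HCT-116 cells carrying a p53-inducible beta-lactamase reporter were seeded at 4000 cells/well and dosed after 5 h with compound in DMSO (217-fold dilution). After 16 h at 37C, CCF4-AM substrate was added for 2 h, and the 460/530 nm emission ratio was scored as gain-of-signal versus DMSO.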

[4] = TOX21_p53_BLA_p5_viability: Viability Assessment in the Tox21 HCT-116 p53 Agonism Beta-lactamase Assay, Phase 5 (AID 2283600)
Method in brief: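 After the 460/530 nm beta-lactamase measurement, the wells received an ATP-detection luciferase reagent; signal was read 30 min later at RT. Compound treatment lasted 16 h on cells pre-incubated 5 h post-seeding.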

[5] = target: Cellular tumor antigen p53 (Homo sapiens) (UniProt P04637); assay: TOX21_p53_BLA_p4_ratio: Tox21 HCT-116 p53 Agonism Beta-lactamase Assay, Ratio, Phase 4 (AID 2283601)
Method in brief: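 HCT116 cells carrying an inducible beta-lactamase reporter were plated at 4000 cells/well, rested 5 h, then exposed to compounds in DMSO (217-fold dilution) for 16 h at 37C. CCF4-AM substrate was loaded 2 h at room temperature; 460/530 nm emission ratio scored gain-of-signal versus DMSO.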

[6] = Tanguay_ZF_120hpf_MORT_legacy: (Legacy) Oregon State University Tanguay Lab 120 Hour Post-fertilization zebrafish Assay for Mortality (AID 2283633);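 for AC50: fitted as increase in binary mortality versus DMSO negative control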
Method in brief: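 Static waterborne exposure from 6 to 120 hpf at 28C of single dechorionated wild-type (5D) embryos per well, 0.64% DMSO final. Death recorded present/absent by brightfield at 24 and 120 hpf.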

[7] = Tanguay_ZF_120hpf_YSE_legacy: (Legacy) Oregon State University Tanguay Lab 120 Hour Post-fertilization zebrafish Assay for Yolk Sac Edema (AID 2283634)
Method in brief: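 Presence or absence of yolk sac edema was recorded at 120 hpf in surviving larvae. These were wild-type Tropical 5D embryos, chorion removed at 4 hpf, held in static exposure at 28C from 6 hpf with 0.64% DMSO vehicle.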

[8] = Tanguay_ZF_120hpf_AXIS_legacy: (Legacy) Oregon State University Tanguay Lab 120 Hour Post-fertilization zebrafish Assay for Body Axis Malformation (AID 2283635)
Method in brief: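 Binary scoring of axis defects at 120 hpf under brightfield, fitted positive versus DMSO. Tropical 5D embryos, chorion removed by pronase at 4 hpf, were singly exposed in sealed, dark plates at 28C from 6 hpf; DMSO 0.64% final.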

[9] = Tanguay_ZF_120hpf_EYE_legacy: (Legacy) Oregon State University Tanguay Lab 120 Hour Post-fertilization zebrafish Assay for Eye Malformation (AID 2283636);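 note: binary presence or absence of eye malformation scored by brightfield in 120 hpf larvae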
Method in brief: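 Dechorionated wild-type Tropical 5D zebrafish embryos were exposed statically from 6 hpf, one per well, to 120 hpf at 28C in sealed, foil-covered plates with 0.64% DMSO. Eye malformation was scored present/absent by brightfield microscopy against DMSO controls.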

[10] = Tanguay_ZF_120hpf_SNOU_legacy: (Legacy) Oregon State University Tanguay Lab 120 Hour Post-fertilization zebrafish Assay for Snout Malformation (AID 2283637)
Method in brief: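 Tropical 5D wild-type zebrafish embryos, dechorionated with pronase at 4 hpf, were exposed singly from 6 hpf to 120 hpf statically at 28C in 0.64% DMSO. Snout malformation was scored present/absent by brightfield microscopy, fitted against DMSO.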

[11] = Tanguay_ZF_120hpf_JAW_legacy: (Legacy) Oregon State University Tanguay Lab 120 Hour Post-fertilization zebrafish Assay for Jaw Malformation (AID 2283638)
Method in brief: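 Binary jaw-malformation call at 120 hpf by brightfield microscopy. Embryos (Tropical 5D strain, chorion removed at 4 hpf) were dosed statically at 6 hpf, one per well, at 28C with 0.64% DMSO. Embryos that died were not scored.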

[12] = Tanguay_ZF_120hpf_OTIC_legacy: (Legacy) Oregon State University Tanguay Lab 120 Hour Post-fertilization zebrafish Assay for Otic Vesicle Malformation (AID 2283639)
Method in brief: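 Tropical 5D wild-type zebrafish embryos statically exposed in 0.64% DMSO at 28C until 120 hpf; 5uM trimethyltin chloride as positive control. Otic vesicle malformation scored present/absent by brightfield; dead embryos not scored; gain fitted versus DMSO.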

[13] = Tanguay_ZF_120hpf_PE_legacy: (Legacy) Oregon State University Tanguay Lab 120 Hour Post-fertilization zebrafish Assay for Pericardial Edema (AID 2283640)
Method in brief: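 Scoring was binary, by brightfield microscopy at 120 hpf, and skipped where mortality occurred. Wild-type embryos were kept under sealed, foil-covered static exposure at 28C in 0.64% (vol/vol) DMSO.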

[14] = Tanguay_ZF_120hpf_SOMI_legacy: (Legacy) Oregon State University Tanguay Lab 120 Hour Post-fertilization zebrafish Assay for Somite Malformation (AID 2283647)
Method in brief: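 Binary somite-defect scoring at 120 hpf, omitted for embryos that died, in wild-type (Tropical 5D) zebrafish with chorion removed by pronase at 4 hpf; static exposure began 6 hpf, single embryos per well, 28C, 0.64% DMSO; fitted positive versus DMSO.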

[15] = Tanguay_ZF_120hpf_PFIN_legacy: (Legacy) Oregon State University Tanguay Lab 120 Hour Post-fertilization zebrafish Assay for Pectoral Fin Malformation (AID 2283648);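 note: each larva judged yes or no for fin defect by brightfield with dead larvae skipped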
Method in brief: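 Tropical 5D wild-type embryos, dechorionated with pronase at 4 hpf, were placed singly in wells at 6 hpf and statically exposed until 120 hpf at 28C, sealed and dark, with 0.64% (vol/vol) final DMSO; pectoral fin malformation scored present/absent.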

[16] = Tanguay_ZF_120hpf_CFIN_legacy: (Legacy) Oregon State University Tanguay Lab 120 Hour Post-fertilization zebrafish Assay for Caudal Fin Malformation (AID 2283649)
Method in brief: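 Binary brightfield scoring of caudal fin defects at 120 hpf after static, light-shielded exposure at 28C from 6 hpf. Tropical 5D embryos, chorion removed with pronase at 4 hpf, final DMSO 0.64%.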

[17] = Tanguay_ZF_120hpf_PIG_legacy: (Legacy) Oregon State University Tanguay Lab 120 Hour Post-fertilization zebrafish Assay for Pigmentation Malformation (AID 2283650)
Method in brief: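 Tropical 5D wild-type zebrafish embryos, dechorionated with pronase at 4 hpf, were exposed singly from 6 hpf to 120 hpf statically at 28C in sealed, dark plates with 0.64% DMSO; pigmentation scored present/absent by brightfield microscopy, fitted against DMSO.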

[18] = Tanguay_ZF_120hpf_CIRC_legacy: (Legacy) Oregon State University Tanguay Lab 120 Hour Post-fertilization zebrafish Assay for Circulatory Malformation (AID 2283651)
Method in brief: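 Dechorionated wild-type 5D zebrafish embryos, one per well, statically exposed from 6 to 120 hpf at 28C with 0.64% DMSO; circulatory malformation scored present/absent by brightfield microscopy at 120 hpf, dead embryos excluded.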

Measured: AC50

Sequence of Cellular tumor antigen p53 (Homo sapiens) (P04637 whole entry, looked up): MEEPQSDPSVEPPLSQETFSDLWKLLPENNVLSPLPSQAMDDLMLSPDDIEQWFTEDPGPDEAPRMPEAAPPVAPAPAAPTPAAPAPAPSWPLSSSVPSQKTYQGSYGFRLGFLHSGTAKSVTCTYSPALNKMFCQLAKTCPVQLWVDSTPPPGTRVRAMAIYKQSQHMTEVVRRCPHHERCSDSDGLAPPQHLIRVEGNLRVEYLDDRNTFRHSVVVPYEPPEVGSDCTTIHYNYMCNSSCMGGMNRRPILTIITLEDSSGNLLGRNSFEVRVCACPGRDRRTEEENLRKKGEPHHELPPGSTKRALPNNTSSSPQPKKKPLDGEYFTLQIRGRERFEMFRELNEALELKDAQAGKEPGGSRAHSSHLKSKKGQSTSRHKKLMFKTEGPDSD

C1CCC(NC2CCCCC2)CC1
inactive: [1] | [2] | [3] | [4] | [5]

OCC(O)CCl (stereo unspecified)
inactive: [1] | [2] | [3] | [4] | [5]

CCNc1nc(NC(C)(C)C)nc(SC)n1
inactive: [1] | [2] | [3] | [4] | [5]

C=C(C)C(=O)[O][Sn]([CH2]CCC)([CH2]CCC)[CH2]CCC
active: [1] 17.5 µM | [2] 1.5 µM | [3] 35.9 µM | [4] 1.74 µM | [5] 28.7 µM | [6] 1.77 µM
inactive: all other assays above

CNC
inactive: [1] | [2] | [3] | [4] | [5]

CC(Br)C(=O)O (stereo unspecified)
inactive: [1] | [2] | [3] | [4] | [5]

Clc1ccc(C2(Cn3cncn3)CC(Br)CO2)c(Cl)c1 (stereo unspecified)
inactive: [1] | [2] | [3] | [4] | [5]

CCCCCCCCc1ccc(O)cc1
not listed: [17] | [18]
inactive: all other assays above

COP(=S)(OC)Oc1ccc(Sc2ccc(OP(=S)(OC)OC)cc2)cc1
inactive: [1] | [2] | [3] | [4] | [5]

CC(=O)[O][Hg][c]1ccccc1
active: [1] 1.46 µM and 1.07 µM and 1.23 µM | [2] 3.63 µM and 4.05 µM and 3.54 µM | [3] 2.9 µM and 2.82 µM and 4.64 µM | [4] 1.5 µM and 1.56 µM and 2.25 µM | [5] 7.28 µM and 2.97 µM and 7.86 µM | [6] 0.179 µM
inactive: all other assays above

Nc1cccc(Cl)c1
inactive: [1] | [2] | [3] | [4] | [5]

CC(=O)C(Cl)C(=O)N(C)C (stereo unspecified)
inactive: [1] | [2] | [3] | [4] | [5]

P.[In]
inactive: [1] | [2] | [3] | [4] | [5]

Oc1ccc(-c2ccccc2)cc1
inactive: [1] | [2] | [3] | [4] | [5]

N#CN=C(N)N
inactive: [1] | [2] | [3] | [4] | [5]

COc1cc(OC)nc(NC(=O)NS(=O)(=O)c2ncccc2C(=O)N(C)C)n1
inactive: [1] | [2] | [3] | [4] | [5]

O=C(Nc1ccc2[nH]ccc2c1)c1cc2cc(F)ccc2n1Cc1cccc(F)c1
active: [1] 86.7 µM | [2] 46.1 µM | [3] 83.2 µM | [5] 42.2 µM
inactive: all other assays above

COP(=S)(OC)Oc1cc(Cl)c(Cl)cc1Cl
inactive: [1] | [2] | [3] | [4] | [5]

CC(C)c1ccc(CO)cc1
inactive: [1] | [2] | [3] | [4] | [5]

COP(=O)(OC)OC
inactive: [1] | [2] | [3] | [4] | [5]

O=S(=O)(c1ccc(Cl)cc1)c1ccc(Cl)cc1
inactive: [1] | [2] | [3] | [4] | [5]

COc1cc2c(cc1OC)[C@@]13CCN4CC5=CCO[C@H]6CC(=O)N2[C@H]1[C@H]6[C@H]5C[C@H]43
inactive: [1] | [2] | [3] | [4] | [5]

C[C@]12CCC(=O)C[C@@H]1CC[C@@H]1[C@@H]2CC[C@]2(C)[C@@H](O)CC[C@@H]12
inactive: all assays above

O=C(O)C(Cl)(Cl)Cl
inactive: all assays above

— PubChem BioAssay (EPA / NIEHS)
